# About 410 targets per protein were measured; listed, in parts, are those with the strongest signals and a random draw of the rest.
# Legend:
# Assay in all cases: glycan array binding signal (z-score within array); higher = stronger binding
# Conditions in all cases: glycan notation: IUPAC condensed, linker removed
# Fuc(a1-2)Gal = target: Fuc(a1-2)Gal
# Summary of the method: (§1)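 The Consortium for Functional Glycomics database supplied 3228 glycan arrays, of which those lacking an available protein sequence were dropped. The binding signal, a within-array Z-score, was averaged across arrays of the same protein sequence and across linkers. Negative scores can be read as non-binding.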
# Fuc(a1-2)Gal(b1-3)GalNAc = target: Fuc(a1-2)Gal(b1-3)GalNAc
# Summary of the method: as §1
# [1] = target: Fuc(a1-2)Gal(b1-3)GlcNAc(b1-2)Man(a1-3)[Fuc(a1-2)Gal(b1-3)GlcNAc(b1-2)Man(a1-6)]Man(b1-4)GlcNAc(b1-4)[Fuc(a1-6)]GlcNAc
# Summary of the method: as §1
# [2] = target: Fuc(a1-2)Gal(b1-3)GlcNAc6S
# Summary of the method: as §1
# Fuc(a1-2)Gal6S(b1-4)Glc = target: Fuc(a1-2)Gal6S(b1-4)Glc
# Summary of the method: as §1
# [3] = target: Fuc(a1-2)[Gal(a1-3)]Gal(b1-4)[Fuc(a1-3)]GlcNAc(b1-3)GalNAc
# Summary of the method: as §1
# [4] = target: Fuc(a1-2)[Gal(a1-4)]Gal(b1-4)GlcNAc
# Summary of the method: as §1
# [5] = target: Fuc(a1-2)[GalNAc(a1-3)]Gal(b1-4)Glc
# Summary of the method: as §1
# [6] = target: Fuc(a1-2)[GalNAc(a1-3)]Gal(b1-4)[Fuc(a1-3)]GlcNAc
# Summary of the method: as §1
# [7] = target: Fuc(a1-3)[Gal(b1-4)]GlcNAc(b1-3)Gal(b1-4)[Fuc(a1-3)]GlcNAc(b1-3)Gal(b1-4)[Fuc(a1-3)]GlcNAc
# Summary of the method: as §1
# [8] = target: Fuc(a1-3)[Gal(b1-4)]GlcNAc(b1-3)GalNAc
# Summary of the method: as §1
# Fuc(b1-3)GlcNAc = target: Fuc(b1-3)GlcNAc
# Summary of the method: as §1
# [9] = target: Gal(a1-3)Gal(b1-4)GlcNAc(b1-2)Man
# Summary of the method: as §1
# [10] = target: Gal(a1-3)Gal(b1-4)GlcNAc(b1-3)GalNAc
# Summary of the method: as §1
# [11] = target: Gal(b1-3)[Fuc(a1-4)]GlcNAc(b1-3)Gal(b1-4)[Fuc(a1-3)]GlcNAc
# Summary of the method: as §1
# [12] = target: Gal(b1-3)[GlcNAc(b1-6)]GalNAc
# Summary of the method: as §1
# [13] = target: Gal(b1-4)GalNAc(a1-3)[Fuc(a1-2)]Gal(b1-4)GlcNAc
# Summary of the method: as §1
# [14] = target: Gal(b1-4)GlcNAc(b1-2)Man(a1-3)[Gal(b1-4)GlcNAc(b1-2)Man(a1-6)]Man(b1-4)GlcNAc(b1-4)[Fuc(a1-6)]GlcNAc
# Summary of the method: as §1
# [15] = target: Gal(b1-4)GlcNAc(b1-2)Man(a1-3)[Gal(b1-4)GlcNAc(b1-2)Man(a1-6)][Gal(b1-4)GlcNAc(b1-4)]Man(b1-4)GlcNAc(b1-4)[Fuc(a1-6)]GlcNAc
# Summary of the method: as §1
# [16] = target: Gal(b1-4)GlcNAc(b1-3)Gal(b1-4)Glc
# Summary of the method: as §1
# [17] = target: Gal(b1-4)GlcNAc(b1-3)Gal(b1-4)GlcNAc(b1-3)Gal(b1-4)GlcNAc
# Summary of the method: as §1
# [18] = target: Gal(b1-4)GlcNAc(b1-3)Gal(b1-4)GlcNAc(b1-3)Gal(b1-4)GlcNAc(b1-2)Man(a1-3)[Gal(b1-4)GlcNAc(b1-3)Gal(b1-4)GlcNAc(b1-3)Gal(b1-4)GlcNAc(b1-2)Man(a1-6)]Man(b1-4)GlcNAc(b1-4)GlcNAc
# Summary of the method: as §1
# [19] = target: Gal(b1-4)GlcNAc(b1-3)Gal(b1-4)GlcNAc(b1-3)Gal(b1-4)GlcNAc(b1-2)Man(a1-3)[Gal(b1-4)GlcNAc(b1-3)Gal(b1-4)GlcNAc(b1-3)Gal(b1-4)GlcNAc(b1-2)Man(a1-6)]Man(b1-4)GlcNAc(b1-4)[Fuc(a1-6)]GlcNAc
# Summary of the method: as §1
# [20] = target: Gal(b1-4)GlcNAc(b1-3)Gal(b1-4)GlcNAc(b1-3)Gal(b1-4)GlcNAc(b1-2)[Gal(b1-4)GlcNAc(b1-3)Gal(b1-4)GlcNAc(b1-3)Gal(b1-4)GlcNAc(b1-6)]Man(a1-6)[Gal(b1-4)GlcNAc(b1-3)Gal(b1-4)GlcNAc(b1-3)Gal(b1-4)GlcNAc(b1-2)Man(a1-3)]Man(b1-4)GlcNAc(b1-4)[Fuc(a1-6)]GlcNAc
# Summary of the method: as §1
# [21] = target: Gal(b1-4)GlcNAc(b1-3)Gal(b1-4)GlcNAc(b1-3)Gal(b1-4)GlcNAc(b1-3)Gal(b1-4)GlcNAc(b1-2)Man(a1-3)[Gal(b1-4)GlcNAc(b1-3)Gal(b1-4)GlcNAc(b1-3)Gal(b1-4)GlcNAc(b1-3)Gal(b1-4)GlcNAc(b1-2)Man(a1-6)]Man(b1-4)GlcNAc(b1-4)GlcNAc
# Summary of the method: as §1
# [22] = target: Gal(b1-4)GlcNAc(b1-3)Gal(b1-4)GlcNAc(b1-3)Gal(b1-4)GlcNAc(b1-3)Gal(b1-4)GlcNAc(b1-2)Man(a1-3)[Gal(b1-4)GlcNAc(b1-3)Gal(b1-4)GlcNAc(b1-3)Gal(b1-4)GlcNAc(b1-3)Gal(b1-4)GlcNAc(b1-2)Man(a1-6)]Man(b1-4)GlcNAc(b1-4)[Fuc(a1-6)]GlcNAc
# Summary of the method: as §1
binder,measurement,setting,value
B725 (Bifidobacterium sp) (protein) MNNTTRAVIATAAIGALLIPLAGCGNTTTSSGKTELTVWSWDASIDRAAKSFMKANPDITVKVSNVGSTEETYTALNNAAQAGSGLPDVTLIEYLAIPQFVHSDTLMDLSKVYNTAKLKDTFTPGTWNSVNINGGLYAMPADSGPMAYFYDKDVFDKAGISEPPTTWDEFYEDAKKIRATGSYITSDSGDAGLFNAMMWAMGGHAYKLNDDKLTINIAKDKGAQRFMDLWQKMRDEDLIDVHTKTWTDDWMKSLGDGSIASLISGAWMANNLLQGVPQATGKFRVALLPTIDGTPINGEYGGSGLAITKKIPDGKLDAAKKFVEYVTTNDEGIDARVSNGSFPATTKTLNQKDFLAKTTLRNTDGSDNEFFGGQKYNEIFSQAAKDVTGKWEFLPFEPYARSVYNDNMGSFFAGKTSFRTAADNWQKALKDYAKDQGFTVQ,glycan array binding signal (z-score),Fuc(a1-2)Gal,-0.221
same,glycan array binding signal (z-score),Fuc(a1-2)Gal(b1-3)GalNAc,-0.216
same,glycan array binding signal (z-score),[1],-0.181
same,glycan array binding signal (z-score),[2],-0.234
same,glycan array binding signal (z-score),Fuc(a1-2)Gal6S(b1-4)Glc,-0.199
same,glycan array binding signal (z-score),[3],-0.208
same,glycan array binding signal (z-score),[4],-0.23
same,glycan array binding signal (z-score),[5],-0.222
same,glycan array binding signal (z-score),[6],-0.217
same,glycan array binding signal (z-score),[7],-0.21
same,glycan array binding signal (z-score),[8],-0.216
same,glycan array binding signal (z-score),Fuc(b1-3)GlcNAc,-0.226
same,glycan array binding signal (z-score),[9],-0.214
same,glycan array binding signal (z-score),[10],-0.225
same,glycan array binding signal (z-score),[11],-0.203
same,glycan array binding signal (z-score),[12],-0.224
same,glycan array binding signal (z-score),[13],-0.218
same,glycan array binding signal (z-score),[14],-0.204
same,glycan array binding signal (z-score),[15],-0.231
same,glycan array binding signal (z-score),[16],6.34
same,glycan array binding signal (z-score),[17],6.94
same,glycan array binding signal (z-score),[18],5.11
same,glycan array binding signal (z-score),[19],4.38
same,glycan array binding signal (z-score),[20],7.51
same,glycan array binding signal (z-score),[21],5.3
same,glycan array binding signal (z-score),[22],4.85
